Data taken from PubChem BioAssay.
Activity calls are given as the source filed them. Unless noted, the rule behind the calls is not given here.

Columns and labels:
[1] = compound effects on lung adenocarcinoma cell viability – A549, calcein-AM fluorescence, 48 h, basal, profiling panel (AID 1162); conditions: higher = more signal; note: test concentration not given here
[2] = compound effects on differentiated 3T3-L1 adipocyte viability – cell-based, 3T3-L1 adipocytes, calcein-AM fluorescence, 48 h, basal, profiling panel (AID 1163); conditions: 3T3-L1 adipocytes viability, higher = more signal; note: test concentration not given here
[3] = compound effects on hepatocellular carcinoma cell viability – HepG2, calcein-AM fluorescence, 48 h, basal, profiling panel (AID 1164); conditions: higher = more signal; note: test concentration not given here
[4] = compound effects on multiple myeloma cell viability – MM1S, calcein-AM fluorescence, 48 h, basal, profiling panel (AID 1165); conditions: higher = more signal; note: test concentration not given here
[5] = calcein-AM signal in unstimulated myeloma cells – cell-based, calcein-AM fluorescence, 48 h, PK04 Diversity Set, profiling panel (AID 1166); conditions: RPMI8226 myeloma viability, higher = more signal;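 note: cells grown under basal conditions without added stimulus; test concentration not given here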
[6] = JC-1 mitochondrial signal, unstimulated HepG2 cells – cell-based, JC-1 fluorescence, 24 h, 100 nL compound, profiling panel (AID 1167); conditions: HepG2 mitochondrial potential, higher = more signal; note: test concentration not given here
[7] = JC-1 mitochondrial signal, unstimulated adipocytes – cell-based, JC-1 fluorescence, 3T3-L1 adipocytes, 24 h, 100 nL compound, profiling panel (AID 1168); conditions: JC-1 mitochondrial fluorescence, higher = more signal, called active from +8 up or from −8 down; note: test concentration not given here
[8] = JC-1 mitochondrial signal, unstimulated myeloma cells – cell-based, JC-1 fluorescence, RPMI8226, 24 h, 100 nL compound, profiling panel (AID 1169); conditions: JC-1 mitochondrial potential fluorescence, higher = more signal; note: test concentration not given here
[9] = JC-1 mitochondrial signal, unstimulated MM1S myeloma – cell-based, JC-1 fluorescence, 24 h, 100 nL compound, profiling panel (AID 1170); conditions: MM1S mitochondrial potential, higher = more signal; note: test concentration not given here
[10] = resazurin metabolic signal in A549 cells – cell-based, resazurin fluorescence, 24 h, PK04 Diversity Set, profiling panel (AID 1171); conditions: A549 viability, higher = more signal, called active from +8 up or from −8 down; note: test concentration not given here
[11] = resazurin metabolic signal in HepG2 cells – cell-based, resazurin fluorescence, 24 h, PK04 Diversity Set, profiling panel (AID 1172); conditions: HepG2 viability, higher = more signal; note: test concentration not given here
[12] = budding yeast growth changes without added modifier – OD600, strain BY4716, 24 h, basal condition, primary screen (AID 1173); conditions: S. cerevisiae BY4716 growth, OD600, 24 h; higher = more signal, called active from +8 up or from −8 down
[13] = viability profiling in MM1S myeloma cells – cell-based, resazurin fluorescence, basal, 24 h, PK04 Diversity Set, profiling panel (AID 1174); conditions: higher = more signal, called active from +8 up or from −8 down; note: test concentration not given here
[14] = molecular target: Dihydroorotate dehydrogenase (quinone), mitochondrial (Plasmodium falciparum (isolate 3D7)) (UniProt Q08210); experiment: inhibition of P. falciparum DHODH – biochemical, C-terminal His tag, absorbance 600 nm, primary screen (AID 1175); conditions: PfDHODH enzyme, DCIP absorbance 600 nm; higher = more signal, called active from +8 up or from −8 down;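 note: recombinant parasite enzyme with a five histidine tag at its C terminus; test concentration not given here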
[15] = inhibition of PAO1 biofilm formation – strain PAO1, LB-PBS medium, absorbance 600 nm, primary screen (AID 1176); note: test concentration not given here; conditions: P. aeruginosa PAO1 growth/biofilm, A600, 12 h; higher = more signal
[16] = growth modulation of vineyard yeast isolate – strain RM11-1a, OD600, basal, 24 h, primary screen (AID 1177);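 note: cultures grown under basal conditions with no added stressor; test concentration not given here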; conditions: S. cerevisiae RM11-1a growth, OD600, 24 h; higher = more signal, called active from +8 up or from −8 down
[17] = growth of efflux-deficient E. coli DRC39 – strain DRC39, OD650, 24 h, E. coli filamentation inducers, primary screen (AID 1178);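 note: growth measured as culture turbidity by optical density at 650 nm; test concentration not given here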; conditions: E. coli DRC39 acrAB, higher = more signal, called active from +8 up or from −8 down
[18] = growth of efflux-deficient E. coli DRC39 – strain DRC39, OD650, 48 h, E. coli filamentation inducers, primary screen (AID 1179);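 note: screen aims at cell division blockers that make cells filament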; conditions: E. coli DRC39 delta-acrAB growth, higher = more signal, called active from +8 up or from −8 down
[19] = viability profiling in RPMI8226 myeloma cells – cell-based, resazurin fluorescence, basal, 24 h, PK04 Diversity Set, profiling panel (AID 1180); conditions: higher = more signal;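 note: RPMI8826 multiple myeloma cell line at 5000 cells per well; test concentration not given here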
[20] = molecular target: E3 ubiquitin-protein ligase XIAP (Homo sapiens) (UniProt P98170); experiment: small molecules binding XIAP protein – biophysical, small-molecule microarray, fluorescence 635 nm, primary screen (AID 1181); conditions: higher = more signal;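 note: score merges 667 nm emission and signal to noise over triplicate slides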
Sequence of E3 ubiquitin-protein ligase XIAP (Homo sapiens) (P98170 whole entry, looked up): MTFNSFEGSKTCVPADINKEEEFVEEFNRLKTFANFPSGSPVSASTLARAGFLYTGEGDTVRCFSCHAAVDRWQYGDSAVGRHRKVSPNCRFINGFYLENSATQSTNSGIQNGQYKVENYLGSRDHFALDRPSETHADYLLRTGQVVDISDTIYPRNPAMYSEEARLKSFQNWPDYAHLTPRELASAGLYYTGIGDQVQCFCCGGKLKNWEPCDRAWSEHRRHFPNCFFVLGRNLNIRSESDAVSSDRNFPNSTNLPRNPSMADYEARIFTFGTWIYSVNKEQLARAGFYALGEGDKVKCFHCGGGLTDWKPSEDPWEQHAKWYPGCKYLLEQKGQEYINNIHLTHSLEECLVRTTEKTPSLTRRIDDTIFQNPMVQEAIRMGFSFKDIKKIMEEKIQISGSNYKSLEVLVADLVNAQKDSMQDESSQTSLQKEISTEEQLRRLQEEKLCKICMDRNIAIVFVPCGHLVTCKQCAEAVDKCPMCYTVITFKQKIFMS

Sequence of Dihydroorotate dehydrogenase (quinone), mitochondrial (Plasmodium falciparum (isolate 3D7)) (Q08210 whole entry, looked up): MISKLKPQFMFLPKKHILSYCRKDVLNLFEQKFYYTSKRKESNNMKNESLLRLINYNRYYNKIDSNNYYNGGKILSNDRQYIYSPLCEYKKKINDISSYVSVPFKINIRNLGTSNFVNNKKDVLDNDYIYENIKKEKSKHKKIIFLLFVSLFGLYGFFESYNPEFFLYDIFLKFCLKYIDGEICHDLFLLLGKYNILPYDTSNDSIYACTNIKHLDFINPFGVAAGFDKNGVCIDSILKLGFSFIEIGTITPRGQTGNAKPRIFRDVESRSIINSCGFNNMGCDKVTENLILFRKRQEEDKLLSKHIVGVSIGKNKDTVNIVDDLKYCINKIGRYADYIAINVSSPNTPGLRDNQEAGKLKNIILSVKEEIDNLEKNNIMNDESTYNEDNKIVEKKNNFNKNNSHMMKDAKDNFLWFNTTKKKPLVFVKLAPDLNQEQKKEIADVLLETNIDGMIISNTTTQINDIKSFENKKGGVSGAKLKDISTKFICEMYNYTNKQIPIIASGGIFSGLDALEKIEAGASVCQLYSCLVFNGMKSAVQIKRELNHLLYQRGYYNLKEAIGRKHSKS

## C[C@H]1C2[C@H](Cc3ccccc3)NC(=O)[C@]23C(=O)N[C@H](Cc2ccccc2)C(=O)N[C@@H](Cc2ccccc2)C(=O)NC/C=C\C/C=C/C3[C@@H]2O[C@]12C (stereo not given in full)
[1]
  z-score: 0.373
[2]
  z-score: 0.353
[3]
  z-score: 0.0599
[4]
  z-score: -0.442
[5]
  z-score: -1.35
[6]
  z-score: 1.24
[7]
  z-score: 0.4 (inactive)
[8]
  z-score: -0.52
[9]
  z-score: 0.29
[10]
  z-score: 0.276 (inactive)
[11]
  z-score: -0.204
[12]
  z-score: -1.79 (inactive)
[13]
  z-score: 1.03 (inactive)
[14]
  composite z-score: -0.427 (inactive)
[15]
  z-score: -0.234 (inactive)
[16]
  z-score: -0.617 (inactive)
[17]
  z-score: 1.73 (inactive)
[18]
  z-score: 0.9 (inactive)
[19]
  z-score: 0.724
[20]
  composite z-score: 0.306

## CC(c1ccccc1)C(O)C1C=CC2C(=O)N(C)C(=O)C2N1N(c1ccccc1)c1ccccc1 (stereo not given)
[1]
  z-score: -0.279
[2]
  z-score: -1.94
[3]
  z-score: 0.919
[4]
  z-score: 0.455
[5]
  z-score: 0.427
[6]
  z-score: -0.288
[7]
  z-score: -1.37 (inactive)
[8]
  z-score: -0.17
[9]
  z-score: -0.939
[10]
  z-score: -0.346 (inactive)
[11]
  z-score: -1.22
[12]
  z-score: -0.0972 (inactive)
[13]
  z-score: -1.91 (inactive)
[14]
  composite z-score: -0.0374 (inactive)
[15]
  z-score: 0.419 (inactive)
[16]
  z-score: 0.265 (inactive)
[17]
  z-score: -0.502 (inactive)
[18]
  z-score: -0.0284 (inactive)
[19]
  z-score: -1.8
[20]
  composite z-score: -0.0918

## C#C[C@H](O[Si](C#Cc1ccccc1)(C(C)C)C(C)C)c1ccccc1
[1]
  z-score: -1.62
[2]
  z-score: -0.653
[3]
  z-score: -1.47
[4]
  z-score: -2.94
[5]
  z-score: -1.91
[6]
  z-score: -2.74
[7]
  z-score: -0.448 (inactive)
[8]
  z-score: -0.154
[9]
  z-score: -1.48
[10]
  z-score: -0.912 (inactive)
[11]
  z-score: -0.271
[12]
  z-score: -17.7 (active)
[13]
  z-score: -0.633 (inactive)
[14]
  composite z-score: -0.203 (inactive)
[15]
  z-score: 0.738 (inactive)
[16]
  z-score: -11.8 (active)
[17]
  z-score: -0.329 (inactive)
[18]
  z-score: 0.127 (inactive)
[19]
  z-score: -0.533
[20]
  composite z-score: 0.0049

## C=C(CCCC)/C(=C/C[C@H](OC(=O)c1ccncc1)c1cccc(OCCO)c1)c1cc(C(=O)OC)ccc1OC
[1]
  z-score: 0.215
[2]
  z-score: 2.52
[3]
  z-score: 0.0827
[4]
  z-score: -1.78
[5]
  z-score: -1.93
[6]
  z-score: 4.13
[7]
  z-score: -0.174 (inactive)
[8]
  z-score: -0.337
[9]
  z-score: -0.342
[10]
  z-score: 2.6 (inactive)
[11]
  z-score: 1.06
[12]
  z-score: -0.0252 (inactive)
[13]
  z-score: 0.585 (inactive)
[14]
  composite z-score: -1.61 (inactive)
[15]
  z-score: -0.988 (inactive)
[16]
  z-score: -0.549 (inactive)
[17]
  z-score: -0.232 (inactive)
[18]
  z-score: -0.0622 (inactive)
[19]
  z-score: 0.15
[20]
  composite z-score: -0.0916
